Reference: PubChem BioAssay AID602340 (Broad Institute, 2012)
Out of some 330,000 compounds screened, about 2,600 (0.79%) were called active. The sample holds actives, similar compounds and a random draw of the others, so the mix is not that of the screen. Values without a mark were called inactive.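 Rule for the calls: active = mean ATP rescue above about 67%, or every replicate alone reaching that limit (limit read from the data, passing the limit was not always enough); inconclusive = no clear call, values can overlap the other calls; inactive = mean under the limit and some replicate under it.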

test: protection of differentiated C2C12 cells from simvastatin – single point, plate reader, primary screen (AID 602340); conditions: C2C12 myotubes + simvastatin, ATP luminescence, 48 h; at 7.49 µM; active compounds read high; scaled: DMSO 0, geranylgeraniol control 100;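 note: myotubes were challenged with 10 µM simvastatin during compound exposure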

| SMILES | rescue of ATP level |
| --- | --- |
| CCc1ccc(CNC(=O)C2CCCN(c3nc4ccccc4o3)C2)cc1 (configuration not stated) | 28.3% |
| COc1ccc(NCCc2ccccn2)cc1 | -1.75% |
| COc1ccc2[nH]c(=O)c(CN(Cc3cccnc3)S(=O)(=O)c3ccccc3F)cc2c1 | -38.6% |
| COCC(=O)Nc1ccc2c(c1)OC[C@H](C)N(C(=O)Cc1ccccn1)C[C@H](C)[C@@H](OC)CN(C)C2=O | 9.72% |
| CCC(=O)Nc1ccc(C(=O)Nc2cc(C)on2)cc1 | 84.9% (active) |
| COc1ccc(S(=O)(=O)Nc2ccc3c(c2)C(=O)N([C@@H](C)CO)C[C@H](C)[C@H](CN(C)Cc2ccc4c(c2)OCO4)OCCCC[C@H](C)O3)cc1 | -65.3% |
| CO[C@H]1CN(C)C(=O)c2cc(NC(=O)c3ccc4c(c3)OCO4)ccc2OC[C@@H](C)N(CCC(F)(F)F)C[C@H]1C | 6.03% |
| Cc1ccc(C(=O)N2CCCC2)c(F)c1F | 16.3% |
| O=C(C[C@@H]1C=C[C@H](NC(=O)Nc2ccc(C(F)(F)F)cc2)[C@H](CO)O1)NCc1cccc(F)c1 | 18.6% |
| C[C@@H]1CN([C@@H](C)CO)C(=O)Cc2cc(NC(=O)CCCCCC(=O)Nc3ccccc3N)ccc2O[C@H]1CN(C)C(=O)Nc1ccc(C(F)(F)F)cc1 | -13.1% |
| CCC(CC)c1nnc(NS(=O)(=O)Cc2ccccc2)s1 | 117% (active) |
| Cn1c(N)c(C(=O)COC(=O)c2ccc3ccccc3c2)c(=O)n(C)c1=O | -2.95% |
| COc1cc(/C=N/NC(=O)CNC(=O)c2ccncc2)ccc1OC(C)=O | -8.66% |
| Cc1noc(C)c1NC(=O)N[C@@H]1CC[C@H](CCNC(=O)C2CCC2)O[C@@H]1CO | 3.99% |
| NC(=O)Nc1ccc(C(=O)OCC(=O)NC2CCCc3ccccc32)cc1 (configuration not stated) | -1.62% |
| Cc1c(C(C)(C)O)[nH]c2ccc(C#N)cc12 | 81.3% (active) |
| CO[C@@H]1CN(C)C(=O)c2ccc(NC(=O)C3CC3)cc2OC[C@@H](C)N(Cc2ccncc2)C[C@@H]1C | 6.35% |
| O=C(N/N=C/c1cccc(Br)c1)c1ccc(N2CCCC2=O)cc1 | -20% |
| Cc1ccc(-c2csc(NC(=O)c3cccs3)n2)cc1 | 112% (active) |

| SMILES | rescue of ATP level |
| --- | --- |
| CC(=O)NC[C@H]1[C@H](c2ccccc2)[C@@H](CO)N1C(=O)Cc1cccnc1 | 7.36% |
| O=C(O)CC(Cn1cnnn1)c1ccccc1 (configuration not stated) | 7.4% |
| CCOc1ccc(Nc2nc(Cc3nnc(SCC(=O)c4ccc(C)cc4)o3)cs2)cc1 | 76.7% (active) |
| CCC(=O)Nc1ccc2nn(-c3ccc(F)cc3)nc2c1 | -5.86% |
| O=S(=O)(Cc1ccccc1)NCC[C@@H]1CC[C@@H](NS(=O)(=O)c2ccccc2)[C@@H](CO)O1 | 1.31% |
| NC(N)=Nc1nc(-c2ccccc2)c2cc(Cl)ccc2n1 | -791% |
| CC(=O)Nc1ccc(C(=O)CSc2nc3ccc(C)cc3[nH]2)cc1 | 107% (active) |
| Fc1ccccc1COc1cccc2cccnc12 | 8.73% |
| CCc1noc(C)c1C(=O)Nc1nc(-c2ccccc2)cs1 | -35.8% |
| COc1ccc(C2=NN(C(=O)CSc3nc(=O)n4ccc(C)cc4n3)C(c3ccc(C)cc3)C2)cc1 (configuration not stated) | 34.4% |
| CCCNC(=O)Nc1ccc2c(c1)C(=O)N(C)C[C@@H](OC)[C@@H](C)CN(C)[C@@H](C)CO2 | 0.886% |
| COc1ccc(C2CC(=O)Nc3sc(=N)c4c(N)c(C#N)c(N)nc4c32)cc1OC (configuration not stated) | -2.72% |
| Cc1nn(Cc2ccccc2Cl)c(C)c1NC(=O)Cn1nc([N+](=O)[O-])c(Cl)c1C | 13.1% |
| Cc1[nH]c2ccc(S(N)(=O)=O)cc2c1C | 6.68% |
| C[C@H](O)C#Cc1cnc2c(c1)C(=O)N([C@@H](C)CO)C[C@H](C)[C@@H](CN(C)C(=O)c1ccncc1)O2 | 8.21% |
| Cn1c(=O)[nH]c(=O)c2c1nc(N1CCN(C(c3ccccc3)c3ccccc3)CC1)n2CCO | 41.4% |
| COC(=O)c1sc(N2CCN(Cc3ccccc3)CC2)nc1N | 8.62% |
| COCCOCCn1cnc2ccccc21 | 14.6% |
| CN(C)C(=O)[C@@H]1[C@@H](CO)[C@@H]2Cn3c(ccc(-c4ccccc4F)c3=O)[C@@H]2N1C(=O)C1CC1 | -6.7% |

| SMILES | rescue of ATP level |
| --- | --- |
| C[C@H](CO)N1C[C@H](C)[C@H](CN(C)C(=O)Nc2cccc3ccccc23)OCCCC[C@H](C)Oc2ccc(NC(=O)Nc3ccc4c(c3)OCO4)cc2C1=O | 90.3% (active) |
| COc1ccc(-n2nnnc2CNC(=O)c2ccc3ccccc3c2)cc1 | -15.7% |
| Cc1cc2nc(C)n(CCCNC(=O)Nc3ccccc3)c2cc1C | 93.8% (active) |
| CC(C)NC(=O)N(C)C[C@@H]1Oc2ncc(-c3ccc(C(=O)N(C)C)cc3)cc2C(=O)N([C@H](C)CO)C[C@H]1C | -0.478% |
| COCCn1c(CN(Cc2ccccc2)Cc2ccccc2)nc2c1c(=O)n(C)c(=O)n2C | 30.5% |
| C[C@H]1CN([C@@H](C)CO)C(=O)CCCn2nncc2CO[C@H]1CN(C)Cc1cccc(C(=O)O)c1 | -4.85% |
| COc1ccc(C(O)c2nc(-c3ccc4c(c3)OCO4)cs2)cc1 (configuration not stated) | 87.4% (active) |
| Cc1ccc(SCC(=O)NC(=O)NCc2ccco2)c(C)c1 | 95.8% (active) |
| C[C@H]1CN([C@@H](C)CO)C(=O)Cc2cc(NC(=O)Cn3cnnn3)ccc2O[C@H]1CN(C)Cc1ccc(C(=O)O)cc1 | -21.6% |
| O=C(Nc1ccccc1[N+](=O)[O-])C1C(c2ccccc2)=C1c1ccccc1 | 2.4% |
| COc1ccc(NS(=O)(=O)c2ccc(NC(=O)C(C)(C(F)(F)F)C(F)(F)F)cc2)nn1 | 113% (active) |
| CCOC(=O)c1ccn(-c2nc(-c3ccco3)cc(C(F)(F)F)n2)n1 | 122% (active) |
| Cc1ccc(-c2nc(CS(=O)(=O)CC(=O)NCc3ccc4c(c3)OCO4)c(C)o2)cc1 | 28.8% |
| O=C(O)CC(c1ccccc1)n1cnnn1 (configuration not stated) | 86% (active) |
| CS(=O)(=O)N1CCN(c2cccc(Cl)n2)CC1 | 109% (active) |
| CC(C)NC(=O)N(C)C[C@@H]1Oc2ccc(N(C)C)cc2C(=O)N([C@@H](C)CO)C[C@H]1C | -49% |
| CC1(C)Cc2c(C#N)c(SCc3nc4ccccc4[nH]3)nc(N3CCOCC3)c2CO1 | -43.7% |
| CCCNC(=O)N(C)C[C@@H]1Oc2ncc(-c3ccccc3F)cc2C(=O)N([C@@H](C)CO)C[C@H]1C | 15.3% |
| COc1cccc(C(=O)n2ccc(-c3cccs3)n2)c1 | 132% (active) |
